From PubChem BioAssay (Tox21) come the findings set out here.

Where “and” joins values, the source holds several entries; their conditions need not be identical. Identical values can stand only once. Results filed as inconclusive are left out. A call without a number means that no potency is given here. Calls of active or inactive are those of the source. Calls come from the whole dose curve; as a rule, active = well fitted inhibition curve with a large enough effect in the signal ratio in the repeat runs (not every such curve was filed as active); inconclusive = weak or mixed curves, or effect the other way; inactive = no such curve, though single readings can be large or run the other way; the % refers to the signal ratio.
Potency is the fitted concentration of half-maximal effect.

Chain of Glucocorticoid receptor (Homo sapiens) (P04150 whole entry, looked up): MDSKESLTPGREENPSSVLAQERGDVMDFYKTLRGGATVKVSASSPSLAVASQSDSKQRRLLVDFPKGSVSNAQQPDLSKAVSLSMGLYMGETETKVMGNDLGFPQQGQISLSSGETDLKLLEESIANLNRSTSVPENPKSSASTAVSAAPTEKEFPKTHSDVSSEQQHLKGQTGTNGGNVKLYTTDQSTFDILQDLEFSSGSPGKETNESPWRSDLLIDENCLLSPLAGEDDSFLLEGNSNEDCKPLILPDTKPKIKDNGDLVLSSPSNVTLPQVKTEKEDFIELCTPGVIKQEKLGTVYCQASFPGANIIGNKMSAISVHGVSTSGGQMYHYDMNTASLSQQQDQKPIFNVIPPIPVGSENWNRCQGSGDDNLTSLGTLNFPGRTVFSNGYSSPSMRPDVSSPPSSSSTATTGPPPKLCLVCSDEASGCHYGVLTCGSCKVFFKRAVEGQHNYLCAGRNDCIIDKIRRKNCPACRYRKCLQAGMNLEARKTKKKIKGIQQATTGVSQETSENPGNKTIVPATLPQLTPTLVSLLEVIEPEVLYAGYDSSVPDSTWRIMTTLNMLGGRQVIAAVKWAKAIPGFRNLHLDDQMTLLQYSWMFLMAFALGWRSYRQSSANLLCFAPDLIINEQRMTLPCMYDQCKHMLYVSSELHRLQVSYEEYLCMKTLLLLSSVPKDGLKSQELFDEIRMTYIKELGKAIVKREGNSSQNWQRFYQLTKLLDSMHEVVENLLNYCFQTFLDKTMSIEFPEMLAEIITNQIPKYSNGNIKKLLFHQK

This assay addresses Glucocorticoid receptor (Homo sapiens) (UniProt P04150). Put plainly: qHTS assay to identify small molecule antagonists of the glucocorticoid receptor (GR) signaling pathway (AID 720692). Particulars: GR-bla HeLa, beta-lactamase FRET ratio, dexamethasone-stimulated, 18 h; series mostly up to 58.5 µM; activity change, negative = inhibition: at the top concentration. An excerpt:
U.S. Tox21 Program National Center for Advancing Translational Sciences [NCATS] NIH Chemical Genomics Center [NCGC] U.S. Environmental Protection Agency [EPA] National Institutes of Environmental Health Sciences [NIEHS] National Toxicology Program [NTP] U.S. Food and Drug Administration [FDA] Tox21 Assay Overview: The Glucocorticoid receptor (GR) is one of the members of the nuclear receptor family of ligand-dependent transcription factors. GR plays a critical role in carbohydrate, protein and lipid metabolisms and programmed cell death. CellSensor GR-bla HeLa cell line (Invitrogen) contains a beta-lactamase reporter gene under the control of the glucocorticoid response element stably integrated into HeLa cells, a cervical cancer cell line that expresses glucocorticoid receptor. The activation of the reporter gene under culture conditions can be detected by fluorescence intensity. This cell line has been used to screen the Tox21 10K compound library and to identify the compounds that inhibit the GR signaling.
Tox21 Assay Protocol Summary: The GR-bla HeLa cells were dispensed at 1500 cells/5 ul/well in 1536-well black wall/clear bottom plates using a Multidrop Combi (ThermoFisher Scientific, Waltham, MA) dispenser. After the assay plates were incubated at a 37 C/5% CO2 incubator for 4 hours, 23 nL of compounds dissolved in DMSO, positive controls or DMSO only was transferred to the assay plate by a pintool station (Kalypsys, San Diego, CA), followed by addition of 1 uL of dexamethasone (5 nM, final concentration in the well). The plates were incubated at 37 C for 18 hours. After 1 uL of LiveBLAzerTM B/G FRET substrate was added using a Flying Reagent Dispenser (Aurora Discovery, San Diego, CA), the plates were incubated at room temperature for 2 hours, and fluorescence intensity was measured by an Envision plate reader (PerkinElmer, Shelton, CT).
In the case of `O=C1CCC(N2C(=O)c3ccccc3C2=O)C(=O)N1` (stereo not given), the “activity change, negative = inhibition” value is 9.36% (inactive).

Consider `c1c[nH]cn1`, for which the Potency entry is “inactive”.

Take `CN(C)CCC(c1ccc(Cl)cc1)c1ccccn1` (stereo not given): the Potency entry was “inactive”.

Take `Cc1ccc(N(C)C)cc1`: the Potency result was “inactive”.

As to `CCc1cccc(C)c1N`, the “activity change, negative = inhibition” value was 0.851% (inactive).

On to `O=C(CC(C(=O)OC1CCCCC1)S(=O)(=O)O)OC1CCCCC1` (stereo not given), for which the Potency entry is “inactive”.

On to `OCCOCCOCCO`, for which the Potency entry was “inactive”.

Take `CSCCC=O`: the Potency entry was “inactive”.

On to `CCCCCCCCC/C=C/CC1CC(=O)OC1=O` (stereo not given), for which the Potency was 49 µM (active).

Regarding `O=[N+]([O-])c1ccc(/C=C/c2ccc([N+](=O)[O-])cc2S(=O)(=O)O)c(S(=O)(=O)O)c1`, the “activity change, negative = inhibition” value is -11.9% (inactive).

In the case of `CCCCC(CC)COC(=O)C(C#N)=C(c1ccccc1)c1ccccc1` (stereo not given), the “activity change, negative = inhibition” value was -7.95% (inactive).

`CC(C)(N)CO`: the Potency result was “inactive”.

Consider `O=P(OC(CCl)CCl)(OC(CCl)CCl)OC(CCl)CCl`, for which the Potency is 21.8 µM (active) and 30.9 µM (active).

Consider `Fc1ccc(Br)cc1`, for which the “activity change, negative = inhibition” value is 5.53% [at 78.9 µM] (inactive).

As to `C/C=C1/CC2C=CC1C2` (stereo not given), the “activity change, negative = inhibition” value is -3.05% (inactive).

As for `CC(c1cc2ccccc2s1)N(O)C(N)=O` (stereo not given), the Potency entry was “inactive”.

Consider `CC[C@H](C)C(=O)O[C@H]1C[C@@H](C)C=C2C=C[C@H](C)[C@H](CC[C@@H]3C[C@@H](O)CC(=O)O3)[C@H]21`, for which the Potency is 21.3 µM (active).

Regarding `COc1ccc(Nc2ccccc2)c(C)c1`, the Potency result was “inactive”.

In the case of `Cc1cnc(C(=O)NCCc2ccc(S(=O)(=O)NC(=O)NC3CCCCC3)cc2)cn1`, the Potency entry is “inactive”.

Consider `CCC(O)OCCCOC` (stereo not given), for which the Potency result was “inactive”.

Consider `CC(=O)Nc1ccccc1`, for which the Potency result was “inactive”.

With `CC1CCC2CC1C2(C)C` (stereo not given), the Potency entry is “inactive”.

Turning to `Nc1ccccc1[N+](=O)[O-]`, the “activity change, negative = inhibition” value was 0.511% (inactive).

In the case of `O=C(O)c1cc(C(=O)O)cc(S(=O)(=O)O)c1`, the “activity change, negative = inhibition” value was 0.422% (inactive).

For `C=C(C)C(=O)OCCOCCOCCOC(=O)C(=C)C`, the Potency result is “inactive”.

As to `C[Si](O[Si](C)(C)C)O[Si](C)(C)C`, the Potency entry was “inactive”.

On to `Cc1ccc(S(N)(=O)=O)cc1`, for which the Potency result is “inactive”.

In the case of `O=C(OCCOCCOC(=O)c1ccccc1)c1ccccc1`, the Potency result was “inactive”.

As for `C#CCN(C)Cc1ccccc1`, the Potency entry is “inactive”.

Consider `c1ccc2c(c1)ccc1ccccc12`, for which the “activity change, negative = inhibition” value was -1.06% (inactive).

Turning to `O=C(O)c1ccc2c(c1)C(=O)OC2=O`, the “activity change, negative = inhibition” value is 3.74% (inactive).

Take `O=C(O)CCCC[C@@H]1SC[C@@H]2NC(=O)N[C@@H]21`: the “activity change, negative = inhibition” value is -0.55% (inactive).

As for `Oc1cccc2ccccc12`, the “activity change, negative = inhibition” value was 0.994% [at 78.9 µM] (inactive).

`Cc1cccc(O)c1`: the “activity change, negative = inhibition” value is 8.51% [at 78.9 µM] (inactive).

For the molecule `Nc1cc([N+](=O)[O-])ccc1O`, the “activity change, negative = inhibition” value is 13.3% (inactive).

Turning to `CN(C)CCCN`, the Potency result was “inactive”.

With `OCC(CO)(CBr)CBr`, the Potency entry was “inactive”.

`CCCCC(CC)COC(=O)CS` (stereo not given): the “activity change, negative = inhibition” value is -11.4% (inactive).

`CCCCC(CC)COC(=O)CCCCC(=O)OCC(CC)CCCC` (stereo not given): the Potency entry is “inactive”.

On to `COc1cc(Cc2cnc(N)nc2N)cc(OC)c1OC`, for which the “activity change, negative = inhibition” value is -4.04% (inactive).
